Screening results deposited in PubChem BioAssay by National Center for Advancing Translational Sciences (NCATS).
ELG1 genotox: qHTS screen for small molecules that induce genotoxicity in human embryonic kidney (HEK293T) cells expressing luciferase-tagged ELG1; 1.3% of 330,000 active; HEK293T ELG1-luciferase reporter, luminescence, 16 h; Potency, µM (top dose mostly 46 µM), without a hit: at the highest dose activity change, positive = activation, usual class: activators; also: % of control where 0% means no effect; nearly all actives have a fitted effect of over 60% in size
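HEK293T cells expressing luciferase-tagged ELG1 were treated with compound or DMSO for 16 hr at 37°C. Luciferase activity was then read after 30 min with ONE-Glo at room temperature; rising signal flags genetic stress.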
FLuc counter: qHTS profiling assay for firefly luciferase inhibitor/activator using purifed enzyme and Km concentrations of substrates (counterscreen for miR-21 project); 6.9% of 360,000 active; Luciferin 4-monooxygenase (Photinus pyralis), P08659; Potency, µM (titrated, usually from 57.5 µM), without a hit: at the highest dose activity change, negative = inhibition, actives largely listed as inhibitors; purified FLuc, Km substrates, luminescence inhibition;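 also: plate controls were vehicle for no effect and reference inhibitor for full effect; nearly all actives have a fitted effect of over 55% in size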
Target sequence (P08659 whole entry, looked up): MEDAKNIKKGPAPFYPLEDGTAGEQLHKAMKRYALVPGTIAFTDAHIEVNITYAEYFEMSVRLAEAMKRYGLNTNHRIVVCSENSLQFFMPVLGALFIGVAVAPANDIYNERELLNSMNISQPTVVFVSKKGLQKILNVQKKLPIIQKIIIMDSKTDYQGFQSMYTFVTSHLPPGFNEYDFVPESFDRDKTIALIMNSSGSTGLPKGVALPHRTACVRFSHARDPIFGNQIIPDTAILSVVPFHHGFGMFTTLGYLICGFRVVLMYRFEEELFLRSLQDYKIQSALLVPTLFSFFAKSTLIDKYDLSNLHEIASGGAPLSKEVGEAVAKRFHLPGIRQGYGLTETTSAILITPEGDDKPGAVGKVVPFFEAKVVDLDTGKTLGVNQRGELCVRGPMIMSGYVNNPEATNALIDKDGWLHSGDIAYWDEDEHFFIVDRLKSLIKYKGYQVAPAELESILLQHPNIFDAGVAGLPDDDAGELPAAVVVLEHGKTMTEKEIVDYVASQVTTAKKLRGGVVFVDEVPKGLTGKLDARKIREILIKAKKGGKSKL
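Biochemical qHTS of compounds, final roughly 60 µM downward over six points, against 10 nM purified firefly luciferase using Km concentrations of substrates (10 uM D-luciferin, 10 uM ATP) in Tris acetate pH 7.5 buffer; luminescence output.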
NPC1 promoter act: qHTS Assay for NPC1 Promoter Activators; 2.4% of 320,000 active; Huh7 NPC1 promoter luciferase reporter, 24 h; AID 485313, 2010; Potency, µM (doses to about 9.22 µM), for the others: top-dose activation, usual class: activators; also: % of control where 0% means no effect; nearly all actives have a fitted effect of over 60% in size
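NPC1 promoter–luciferase Huh7 cells; 24 h compound; luminescence.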
SMN2 splice up: qHTS Assay for Enhancers of SMN2 Splice Variant Expression; HEK293 SMN2-luciferase splicing reporter, luminescence, 30-36 h; Potency, µM (top dose mostly 46.1 µM), without a hit: top-dose activity change, positive = activation, actives largely listed as activators; 2.8% of 210,000 active; also: % of control where 0% means no effect; nearly all actives have a fitted effect of over 55% in size
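HEK293 cells carry an SMN2 minigene-luciferase reporter in which exon 7 inclusion puts luciferase in frame. Cells were seeded at 2000 cells/well, attached for 10-12 hours, then exposed to compounds for 30-36 hours at 37C before ONE-Glo luminescence.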
KinaseGlo FLuc: Counterscreen for Luciferase (Kinase-Glo TM) Inhibition. Luciferin 4-monooxygenase (Photuris pensylvanica), Q27757. 0.28% of 200,000 active. AID 1379, 2008. Potency, µM (series often up to 38.3 µM), without a hit: at the top dose activity change, negative = inhibition, hits mostly inhibitors. Kinase-Glo luciferase, ATP luminescence, 8 min; also: % is scaled to controls: 0 for no effect and ±100 for the full control effect; nearly all actives have a fitted effect of over 60% in size
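Recombinant Kinase-Glo luciferase, 10 uM ATP (linear range), luciferin; imidazole pH 7.2 / KCl / MgCl2 / Tween / BSA buffer; 8 min RT; luminescence.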
Rab9 promoter act: qHTS Assay for Rab9 Promoter Activators; Huh7 Rab9 promoter-luciferase reporter, luminescence, 24 h; Potency, µM (top dose mostly 9.22 µM), inactives show at the top dose activation, negative = inhibition, most hits filed as activators; 2.8% of 320,000 active; AID 485297, 2010; also: % of control where 0% means no effect; nearly all actives have a fitted effect of over 60% in size
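Luminescence read-out: Huh7 cells stably expressing Rab9-luciferase, treated 24 h with compound at 37 °C, then lysed with luciferase reagent for 10 min at ambient before reading.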
The depositor's hits bear a star; ? = inconclusive; · = no result shown; [ ] = dose if it differs, or a comment. Compounds with a hit are over-represented: about 7.3% of the library has one in this group of screens. Calls follow the shape of the dose curve; as a rule, active = well fitted curve in the direction sought with a large enough effect; inconclusive = small, poorly fitted or top-dose-only effect, or another doubt; inactive = no such curve, though single readings can be large; an effect the other way counts as inactive or inconclusive. Potency is read from the fitted curve at half-maximal effect.

SMILES | ELG1 genotox | FLuc counter | NPC1 promoter act | SMN2 splice up | KinaseGlo FLuc | Rab9 promoter act
COc1ccc(-n2c(C)cc(/C=C3\C(=N)N4N=C(CC(=O)N5CCOCC5)SC4=NC3=O)c2C)cc1 | 6% | ? | -2% | · | · | 0%
CC(=O)c1ccc(NC(=O)CSc2nnc3ccc(-c4ccc(Br)cc4)nn23)cc1 | · | 3% | · | · | · | ·
CCOC(=O)c1ccccc1NC(=O)COC(=O)CN1C(=O)NC2(CCCC2)C1=O | 5% | 1% | -1% | · | · | -1%
Cc1[nH]c2ccc3ncccc3c2c1C | 3% | 21µM* | 1% | -30% | -4% | 3%
COc1ccc(/C=N/Nc2ncc(-c3ccccc3)cn2)c(OC)c1 | 5% | -3% | -3% | -25% | -1% | 1%
COc1cccc(NC(=O)C2CCN(c3ccc(Sc4ccc(C)cc4)nn3)CC2)c1 | · | -21% | · | 2% | · | ·
Clc1ccccc1Cc1cn2cc(-c3ccccc3)nc2s1 | · | 0.17µM* | · | 2.5µM* | · | ·
CCn1c(C)nc2cc(C(=O)N/N=C/c3ccccc3)ccc21 | 9.2µM* | 21µM* | 3.2µM* | 18µM* | 0% | 3.5µM*
CCOc1ccc(NC2=C(Cl)C(=O)N(Cc3ccccc3)C2=O)cc1 | -1% | 0% | -4% | · | · | 12%
O=C(NC(=S)Nc1ccccc1N1CCCC1)c1ccc([N+](=O)[O-])cc1 | -2% | 0% | 1% | ? | -1% | -1%
Cc1ccccc1Nc1nc(N)nc(COC(=O)c2ccccc2)n1 | ? | 15µM* | ? | ? | -2% | 2.2µM*
CC(C)CN1C(=O)c2ccc(NC(=O)c3ccccc3F)cc2C1=O | ? | 12µM* | 29% | 11% | -4% | ?
Cc1csc(NC(=O)c2cnccn2)n1 | ? | ? | ? | 0% | ? | ?
COc1ccc(OCC(=O)Nc2ccc(NC(=O)c3cccs3)cc2)cc1 | 12% | 4% | 1% | · | · | 3%
Cc1cc(OCc2cc(C(=O)N(C)C(C)c3ccccn3)no2)cc(C)c1Cl (centres undefined) | ? | 19µM* | ? | · | · | ?
CCCNC(=O)c1cc(-c2ccc(OC)cc2)on1 | 4.6µM* | 2.4µM* | 0.89µM* | 10µM* | -4% | 2.8µM*
Cc1cc(C)c2c(N)c(-c3nc4ccccc4[nH]3)sc2n1 | ? | ? | ? | 13µM* | 2% | 2.8µM*
N/C(Cn1cncn1)=N\OC(=O)c1ccc(Cl)cc1Cl | 11% | ? | 17% | 23% | 0% | -7%
COc1cc2c(cc1OC)C(c1cc(OC)c(OC)cc1[N+](=O)[O-])N(C(C)=O)CC2 (centres undefined) | 8% | 5% | -4% | · | · | -4%
O=C(Nc1nc2c(F)cc(F)cc2s1)c1ccc([N+](=O)[O-])o1 | -1% | 17µM* | 2.2µM* | · | · | 1.6µM*
CCOC(=O)c1cc(-c2ccc(OC(F)F)cc2)nc2nc(SC)[nH]c(=O)c12 | -4% | 6µM* | 1% | · | · | -4%
COc1ccc(C(=O)Nn2c(SCC(=O)NCC3CCCO3)nc3ccccc3c2=O)cc1 (centres undefined) | ? | 0.76µM* | 0.5µM* | -90% | ? | 0.4µM*
COc1ccc(-c2cc(=O)c3c(O)c(OC)c(O[C@@H]4OC(COC5OC(C)C(O)C(O)[C@@H]5O)C(O)C(O)C4O)cc3o2)cc1 (some centres undefined) | · | · | · | -9% | -4% | ·
O=C(NN1CCCCC1)c1cccc(COc2ccc(Cl)cc2)c1 | ? | 4.8µM* | ? | 14µM* | 1% | 3.5µM*
O=C(/C=C/c1ccco1)Nc1cccnc1Cl | ? | 15µM* | 4µM* | · | · | 4µM*
SMILES | ELG1 genotox | FLuc counter | NPC1 promoter act | SMN2 splice up | KinaseGlo FLuc | Rab9 promoter act
COc1ccc(Nc2nc3ccccc3nc2NS(=O)(=O)c2ccc(Cl)cc2)cc1OC | · | 6.7µM* | · | -7% | · | ·
Oc1ccc(-c2cnns2)c(O)c1 | 0% | ? | -27% | -4% | 0% | -18%
C=CCOC(=O)COc1ccc2c(C)c(CC)c(=O)oc2c1 | -1% | 12µM* | 5% | 29% | 1% | -3%
CCC1=Nc2cc(C(=O)NCCc3ccc(OC)c(OC)c3)ccc2Sc2ccccc21 | · | -3% | · | -39% | · | ·
c1ccc2c(c1)CCC[C@H]2Nc1nc2ccccc2[nH]1 | · | · | -7%[46.1 µM] | · | · | -24%[46.1 µM]
COc1ccccc1NC(=O)CSc1nnc(-c2ccncc2)o1 | 8% | -10% | -2% | ? | -9% | -3%
CCOC(=O)C1CCN(c2ccc(Cl)nn2)CC1 | 6% | -4% | -2% | -47% | -3% | 0%
NC(=O)c1ccccc1NS(=O)(=O)c1ccc2c(c1)OCCO2 | -8% | 1% | 1% | -6% | 5% | 5%
CC(C)c1ccc2[nH]c(O)c(N=NC(=O)c3cccc(S(=O)(=O)N4CCCCC4)c3)c2c1 | -13% | -19% | -1% | · | 0% | -4%
C/C(=N\Nc1cccc2cccnc12)c1ccc(C)cc1 | ? | 2.7µM* | ? | 16µM* | -1% | ?
Cc1nc(COc2ccccc2Cl)sc1-c1ccnc(N)n1 | 3% | 11µM* | 2% | · | · | 16%
CC(=O)c1ccc(OCc2cc(C(=O)N3CCC[C@H]3CO)no2)cc1 | 3% | -3% | -5% | · | · | 10%
Cc1ccc(C(=O)Nc2ccc(N3CCN(C)CC3)cc2)c(Cl)c1 | ? | 24µM* | 3.5µM* | · | · | 3.5µM*
COc1ccc(C)cc1S(=O)(=O)N(C)CC(=O)Nc1ccc2c(c1)OCCO2 | -7% | -19% | -1% | -19% | 2% | -2%
CCc1ccc(C(=O)Cc2cc3cccc(OC)c3oc2=O)cc1 | 13% | 15µM* | ? | · | · | ?
COc1ccc(C(=O)Nc2nccs2)cc1OC | ? | ? | 27% | 7.1µM* | -4% | ?
Cc1ccc(N/N=C2/CCCNC2=O)cc1 | 7% | ? | 3% | 11% | -2% | 6%
O=C(NCC1CCCO1)c1cc(-c2ccncc2)nc2ccccc12 (centres undefined) | -1% | 1% | -2% | · | · | 2%
CCC(=O)N1CCn2c1nc1ccccc12 | 6% | 1% | -2% | 23% | -3% | 3%
